{"source": "PubChem BioAssay AID1063", "about": "(University of Pittsburgh Molecular Library Screening Center, 2008)", "note": "About 18,000 (9%) of roughly 200,000 compounds were called active. Shown is part of a subset that was picked to be rich in actives. Unmarked numbers belong to inactive results. Rule as the data show it: active = inhibition above about 50%; inactive = the rest.", "data": [{"test": "Leishmania major promastigote growth inhibition, primary screen (AID 1063);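 also: promastigotes grown with compound for 44 hours at 28 °C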", "settings": "Leishmania major promastigotes, resazurin fluorescence viability; at 10 µM; hits give high values", "values": [{"compound": "CC(C)(C)n1nnnc1C(c1ccc(F)cc1)N1CCN(Cc2ccc3c(c2)OCO3)CC1", "note": "(stereo not given)", "inhibition": "48.1%"}, {"compound": "COc1ccc(C(CC(=O)O)NC(=O)Cc2ccccc2)cc1", "note": "(stereo not given)", "inhibition": "-6.94%"}, {"compound": "CCOC(=O)c1sc(NC(=O)C(CC)Sc2nccn2C)nc1C", "note": "(stereo not given)", "inhibition": "9.41%"}, {"compound": "COc1ccc(C)cc1S(=O)(=O)N(CC(=O)Nc1cccc([N+](=O)[O-])c1)c1ccc(C)cc1", "inhibition": "30.9%"}, {"compound": "CC(=O)Nc1ccc(NC(=O)COc2ccc(S(=O)(=O)NC(C)c3ccccc3)cc2)cc1", "note": "(stereo not given)", "inhibition": "-0.2%"}, {"compound": "C=CCn1c(N)c(S(=O)(=O)c2cccs2)c2nc3ccccc3nc21", "inhibition": "4.67%"}, {"compound": "O=C(Nc1ccccc1C(=O)N1CCCCCC1)c1ccccc1Cl", "inhibition": "4.51%"}, {"compound": "CCOCCCn1c(NN)nc2ccccc2c1=O", "inhibition": "-5.56%"}, {"compound": "O=C(c1snnc1-c1ccccc1)N1CCOCC1", "inhibition": "-3.05%"}, {"compound": "COc1cccc(NC(=S)NCCCN2CCOCC2)c1", "inhibition": "1.1%"}, {"compound": "O=C(NCCOc1ccccc1)c1ccccc1", "inhibition": "-1.77%"}, {"compound": "O=C(CCN1CCN(C/C=C/c2ccccc2)CC1)Nc1cccc(F)c1", "inhibition": "90.8% (active)"}, {"compound": "CC(C)(C)c1ccc(/C=C2\\SC(=O)N=C2N)cc1", "inhibition": "33.6%"}, {"compound": "CN1C=CC=C/C1=C1\\SC(=S)N(Cc2ccccc2)C1=O", "inhibition": "-0.34%"}, {"compound": "Cc1ccc(NC(=S)N(CCCN2CCC(C)CC2)Cc2ccco2)cc1", "inhibition": "37.4%"}, {"compound": "Cc1nn(C)c(C)c1Sc1ccccc1N", "inhibition": "-5.83%"}, {"compound": "COc1ccc(CN2CN(C(C)C)CSC2=S)cc1", "inhibition": "96.4% (active)"}, {"compound": "CCN(CC)CCCNC(=O)c1cc(-c2cccc(Cl)c2)on1", "inhibition": "87.4% (active)"}, {"compound": "Cc1ccc(C(=O)COC(=O)CCCC(=O)NC2CCCCC2)cc1[N+](=O)[O-]", "inhibition": "33.2%"}, {"compound": "CCOC(=O)c1cccc(NC(=O)CCOc2ccccc2)c1", "inhibition": "9.18%"}, {"compound": "CC(O)CN(Cc1ccc(Cl)cc1)CC(C)O", "note": "(stereo not given)", "inhibition": "-7.47%"}, {"compound": "S=C(NN=C1CCN(Cc2ccccc2)CC1)NC1CCCCC1", "inhibition": "-4.71%"}, {"compound": "COC(=O)c1c(C(=O)OC)c(-c2cccc(C)c2)n2c1CS(=O)C2", "note": "(stereo not given)", "inhibition": "-12.1%"}, {"compound": "CCc1ccccc1NC(=O)CN(c1ccc(OC)cc1OC)S(=O)(=O)c1ccccc1[N+](=O)[O-]", "inhibition": "27.7%"}, {"compound": "O=C(NCC1CCN(Cc2ccccc2Cl)CC1)Nc1cccc(Cl)c1", "inhibition": "76.4% (active)"}, {"compound": "CCOc1ccc(NS(=O)(=O)c2cc(C)c(C)cc2C)cc1", "inhibition": "5.1%"}, {"compound": "COc1ccc(O)c(C=Nc2cc(C)on2)c1", "inhibition": "-9.53%"}, {"compound": "Oc1ccc(/C=N/Nc2ccc(C(F)(F)F)cn2)cc1O", "inhibition": "95.4% (active)"}, {"compound": "CC(=O)c1ccc(NC(=O)CSC(=S)N2CCCC2)cc1", "inhibition": "-5.47%"}, {"compound": "CCCCN(C(=O)COc1ccc(NC(C)=O)cc1)C1CCS(=O)(=O)C1", "note": "(stereo not given)", "inhibition": "-9.97%"}, {"compound": "CCOC(=O)c1sc2nc(C)nc(Nc3ccc(OC)c(OC)c3)c2c1C", "inhibition": "-0.22%"}, {"compound": "CC(=O)C1C(c2cccc(Oc3ccccc3)c2)NC(=O)NC1(O)C(F)(F)F", "note": "(stereo not given)", "inhibition": "-1.39%"}, {"compound": "Cc1ccc(N=Nc2c(C)[nH]n(-c3ccccc3)c2=O)cc1", "inhibition": "-5.3%"}, {"compound": "COc1ccc(N(CC(=O)N/N=C/c2cccs2)S(=O)(=O)c2ccc(OC)c(OC)c2)cc1", "inhibition": "3.63%"}, {"compound": "COc1ccc(-c2cc(C(F)(F)F)nc(S(C)(=O)=O)n2)cc1OC", "inhibition": "71.7% (active)"}, {"compound": "Cc1ccc(S(=O)(=O)/N=C(/Nc2ccc3[nH]c(=O)[nH]c3c2)c2ccccc2)cc1", "inhibition": "-4.98%"}, {"compound": "O=S(=O)(c1ccc(Br)cc1)n1ccc2ccccc21", "inhibition": "90.7% (active)"}, {"compound": "S=c1[nH]nc(NCCc2ccccc2)s1", "inhibition": "-6.01%"}, {"compound": "CC(C)(C)C(=O)NC(NC(=S)Nc1ccc(S(N)(=O)=O)cc1)C(Cl)(Cl)Cl", "note": "(stereo not given)", "inhibition": "2.02%"}, {"compound": "CCc1c(SCCC(=O)O)nc2ccccc2c1C", "inhibition": "-1.78%"}, {"compound": "CCOc1ccccc1C(=O)NCc1ccco1", "inhibition": "-8.32%"}, {"compound": "O=C(Nc1ccc(N2C(=O)c3cccc4cccc(c34)C2=O)cc1)c1ccc(N2CCCCC2)c([N+](=O)[O-])c1", "inhibition": "75% (active)"}, {"compound": "CC/C(Cc1ccccc1)=N/NC(=O)CCn1nnc2ccccc21", "inhibition": "-2.64%"}, {"compound": "CCOc1ccc(NC(=S)N2CCC(N(C)CC3CCCO3)CC2)cc1", "note": "(stereo not given)", "inhibition": "96.2% (active)"}, {"compound": "CC(=O)NC(NC(=S)Nc1c(C)n(C)n(-c2ccccc2)c1=O)C(Cl)(Cl)Cl", "note": "(stereo not given)", "inhibition": "-10.3%"}, {"compound": "Cc1ccnc(Nc2nc3ccccc3s2)n1", "inhibition": "11.8%"}, {"compound": "c1ccc2c(c1)OCCOCCOCCO2", "inhibition": "-1.98%"}, {"compound": "CN(C)c1nnnn1-c1ccc(Cl)cc1", "inhibition": "2.19%"}, {"compound": "Cc1[nH]n(-c2cccc(Cl)c2)c(=O)c1-c1ccc(Cl)cc1", "inhibition": "53.3% (active)"}, {"compound": "CCCCC(CC)CNC(=O)C(=O)C1C(=O)Nc2ccccc21", "note": "(stereo not given)", "inhibition": "-2.85%"}, {"compound": "COC(=O)c1cn(-c2ccccc2)nc1-c1cccnc1", "inhibition": "1.77%"}, {"compound": "CCC(CC)C(=O)N1CC(=O)Nc2ccc(Br)cc2C1c1ccccc1", "note": "(stereo not given)", "inhibition": "14.8%"}, {"compound": "CCc1ccc(NC(=O)N2CCN(c3ccccc3)CC2)cc1", "inhibition": "25.5%"}, {"compound": "Cn1c(=O)n(C)c2cc(NS(=O)(=O)c3ccc(F)cc3)ccc21", "inhibition": "4.59%"}, {"compound": "O=C(CCN1C(=O)c2ccncc2C1=O)Nc1cc(F)ccc1F", "inhibition": "-6.67%"}, {"compound": "Cc1ccccc1OCCC(=O)OCC(=O)NC(C)c1ccccc1", "note": "(stereo not given)", "inhibition": "1.48%"}, {"compound": "c1coc(CNc2ncnc3ccccc23)c1", "inhibition": "32.3%"}, {"compound": "CC(Oc1cccc(NC(=O)c2cccs2)c1)C(=O)c1ccccc1", "note": "(stereo not given)", "inhibition": "16.5%"}, {"compound": "O=C(NCCCN1CCOCC1)c1ccccc1NS(=O)(=O)c1ccc(F)cc1", "inhibition": "-1.28%"}, {"compound": "CC1CN(S(=O)(=O)c2ccc(C(=O)Nc3sccc3C(N)=O)cc2)CC(C)O1", "note": "(stereo not given)", "inhibition": "6.76%"}, {"compound": "COC(=O)Cc1ccc(NC(=S)NCc2ccco2)cc1", "inhibition": "-3.07%"}, {"compound": "COc1cccc(/C=C2\\SC(=N)N(c3ccc(F)cc3)C2=O)c1", "inhibition": "5.76%"}, {"compound": "COC(=O)c1ccc(NC(=O)CSc2nnc(-c3ccncc3)n2C)cc1", "inhibition": "5.08%"}, {"compound": "COc1ccc(CCc2nnc(CCC(=O)NCc3cnn(-c4ccccc4C)c3)o2)cc1", "inhibition": "6.37%"}, {"compound": "COc1ccc(N2CCN(C(c3cc4ccc(C)cc4[nH]c3=O)c3nnnn3C3CCCC3)CC2)cc1", "note": "(stereo not given)", "inhibition": "75.4% (active)"}, {"compound": "COc1ccc(NS(=O)(=O)c2ccc(NC(C)=O)cc2)cc1OC", "inhibition": "-3.17%"}, {"compound": "Cc1cc(Oc2ccc(Cl)cc2)nc(SCC(=O)c2ccccc2)n1", "inhibition": "95.7% (active)"}, {"compound": "Nc1nnnn1CC(=O)N/N=C/c1ccc(-c2cccc(Cl)c2)o1", "inhibition": "-9.69%"}, {"compound": "CCc1nnc(NC(=O)CSc2nnnn2-c2cccc(C(C)=O)c2)s1", "inhibition": "-4.47%"}, {"compound": "O=C(CNC(=O)COc1ccccc1)NCCc1ccccn1", "inhibition": "-2.06%"}, {"compound": "O=C(COC(=O)c1ccccc1)Nc1cccc(S(=O)(=O)N2CCOCC2)c1", "inhibition": "-3.29%"}, {"compound": "Cc1[nH]n(-c2cccc(Cl)c2)c(=O)c1/C=N/n1c(C)nc2ccccc2c1=O", "inhibition": "-15.8%"}, {"compound": "O=C(Nc1ccc(F)cc1)N1CCCC(c2nc3c(nnn3Cc3ccccc3Cl)c(=O)[nH]2)C1", "note": "(stereo not given)", "inhibition": "-7.44%"}, {"compound": "CN(c1ccccc1)S(=O)(=O)c1ccc(Cl)c(C(=O)OCC(N)=O)c1", "inhibition": "-0.01%"}, {"compound": "CCOC(=O)CN1CCC(c2ccccc2)CC1", "inhibition": "-3.4%"}, {"compound": "Cc1ccc(O)c(CCc2ccccc2)n1", "inhibition": "87.9% (active)"}, {"compound": "COc1ccccc1-n1cnc2cc(NS(=O)(=O)c3ccccc3)ccc21", "inhibition": "98.3% (active)"}, {"compound": "CCCCc1nc(NCCN)c(C#N)c2c1CSC(C)(C)C2", "inhibition": "100% (active)"}, {"compound": "CCOC(=O)CSc1ccccn1", "inhibition": "-7.49%"}, {"compound": "O=C(NC1CCCC1)C(c1ccc(N2CCOCC2)cc1)N(C(=O)c1ccco1)c1ccccc1F", "note": "(stereo not given)", "inhibition": "3.7%"}, {"compound": "CCCC(=O)C1CCN(Cc2ccccc2)CC1", "inhibition": "82.8% (active)"}, {"compound": "CC(C)(C)NC(=O)NC(=O)CN1CCC(Cc2ccccc2)CC1", "inhibition": "-1.19%"}, {"compound": "Cn1c(CCC(=O)OCC(=O)NCc2ccccc2Cl)nc(=O)c2ccccc21", "inhibition": "-0.71%"}, {"compound": "N#Cc1ccc(-c2nc3cc(C#N)c(C#N)cc3nc2-c2ccccc2)cc1C#N", "inhibition": "59% (active)"}, {"compound": "COc1ccc(Cc2nnc(NC(=O)c3cc(OC)c(OC)c(OC)c3)s2)cc1OC", "inhibition": "-2.97%"}, {"compound": "O=C(OCC(=O)N1CCOCC1)c1ccc(N2CCOCC2)c([N+](=O)[O-])c1", "inhibition": "0.36%"}, {"compound": "CCOc1ccc(NC(=O)CCS(=O)(=O)c2ccc3c(c2)CCCN3C(=O)CC)cc1", "inhibition": "62.8% (active)"}, {"compound": "COc1cc(NC(=S)NCc2ccco2)c(OC)cc1Cl", "inhibition": "7.75%"}, {"compound": "COC(=O)C[n+]1cccc2ccccc21", "inhibition": "28.5%"}, {"compound": "CC(=O)Nc1ccc(S(=O)(=O)N2CCN(C3CCCCCCC3)CC2)cc1", "inhibition": "-3.65%"}, {"compound": "CCOC(=O)N/N=C/c1cccnc1", "inhibition": "1.46%"}, {"compound": "Fc1cccc(Cc2noc(CN3CCN(c4cnccn4)CC3)n2)c1", "inhibition": "-3.37%"}, {"compound": "Cc1nc2sc3c(c2c(=O)n1NC(=O)CCl)CCCC3", "inhibition": "-0.99%"}, {"compound": "O=C(COC(=O)c1cnccn1)Nc1cccc2ccccc12", "inhibition": "-4.62%"}, {"compound": "CCc1cc2cc(OC)ccc2nc1SCC(=O)Nc1cc(OC)c(OC)cc1C(=O)O", "inhibition": "-7.93%"}]}]}
